This is one part of a sample in which hits are shown more often than they occur.
CHX counter-1 = affects cycloheximide protein synthesis inhibition readout, counter-screen; cell reporter, cycloheximide protein synthesis inhibition counterscreen; max response, %; 300,000 compounds, 12% hits; AID 2314; in the data active means max response mostly above about 13%, no sharp cut-off; inactive means mostly below about 14%; further: read at 38.3 µM for the half of the compounds with a filed dose; 0% is about no effect
Giardia FBPA inh = Giardia lamblia aldolase inhibition | 290,000 compounds, 0.71% hits | AID 2451 | purified Giardia FBPA | A8B2U2 | Potency, µM (doses to about 59.6 µM), for the others: at the top dose activity, negative = inhibition, usual class: inhibitors; further: potency means the concentration at half of the fitted maximal effect; on the % scale 0 is the no-effect control and ±100 the full control effect; nearly all actives have a fitted effect of over 55% in size
Target sequence (A8B2U2 whole entry, looked up): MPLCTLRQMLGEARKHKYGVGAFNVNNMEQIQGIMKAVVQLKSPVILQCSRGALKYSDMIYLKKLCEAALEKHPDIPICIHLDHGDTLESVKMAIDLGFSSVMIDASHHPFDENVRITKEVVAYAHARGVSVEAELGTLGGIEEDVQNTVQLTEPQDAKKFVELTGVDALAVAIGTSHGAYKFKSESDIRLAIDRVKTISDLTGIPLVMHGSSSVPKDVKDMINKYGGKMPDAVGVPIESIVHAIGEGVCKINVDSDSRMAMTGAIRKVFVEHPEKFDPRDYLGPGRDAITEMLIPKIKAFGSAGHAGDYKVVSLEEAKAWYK
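40 nM FBPA preincubated 10 min at RT with compound (up to 57.5 uM final), then substrate plus GAPDH/TPI/NAD/arsenate coupling and diaphorase/resazurin added. Fluorescence read after 20 min at RT, 525/598 nm.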
Shiga inhibitor = Shiga toxin inhibition. Vero cells, Shiga toxin protein synthesis inhibition reporter. inhibition, % at 38.7 µM. 290,000 compounds, 9.2% hits; in the data active means inhibition mostly above about 28%, no sharp cut-off; inactive means mostly below about 43%; further: 0% is about no effect
LmPK inh = inhibitors of Leishmania mexicana pyruvate kinase | AID 1721 | 290,000 compounds, 0.37% hits | purified LmPK, Kinase-Glo ATP luminescence, 1 h | Potency, µM (series often up to 57.5 µM), for inactives: top-dose activity change, negative = inhibition, usual class: inhibitors; further: potency means the concentration at half of the fitted maximal effect; on the % scale 0 is the no-effect control and ±100 the full control effect
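Pyruvate kinase activity monitored as ATP production (luciferase luminescence). Conditions: 0.1 nM enzyme, 0.5 mM PEP, 0.1 mM ADP, 1 h, RT; normalized against uninhibited and no-enzyme wells.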
Tb PYK inh = T. brucei pyruvate kinase inhibition. 410,000 compounds, 0.12% hits. TbPYK enzyme, Kinase-Glo Plus ATP luminescence, 45 min. Potency, µM (series often up to 76.8 µM), inactives show at the highest dose activity, negative = inhibition, actives largely listed as inhibitors. AID 624173. Q57TT1; further: potency means the concentration at half of the fitted maximal effect; on the % scale 0 is the no-effect control and ±100 the full control effect; nearly all actives have a fitted effect of over 50% in size
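Enzyme and substrate buffer are dispensed first and compound is pin-transferred. ADP at 130 uM final then starts the reaction, which runs 45 min at room temperature. Detection reagent is added for 10 min before luminescence is imaged.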
Sm TGR block = blocks Schistosoma mansoni thioredoxin glutathione reductase. Q962Y6. purified TGR, DTNB reduction, TNB absorbance 405 nm. Potency, µM (series often up to 114 µM), without a hit: at the highest dose activity change, negative = inhibition, actives largely listed as inhibitors. 360,000 compounds, 3% hits; further: potency means the concentration at half of the fitted maximal effect; on the % scale 0 is the no-effect control and ±100 the full control effect; nearly all actives have a fitted effect of over 60% in size
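TGR 20 nM + NADPH 100 uM (dispensed conc.), cpd preinc 15 min RT; start with NADPH (500 uM addition) then DTNB (15 mM addition). Kinetic TNB absorbance, 405 nm filter. Four-parameter Hill fit across titration.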
CHX counter-2 = affects protein synthesis reporter in cycloheximide counter-screen; AID 2318; Potency, µM (series often up to 38.3 µM), without a hit: at the highest dose activity (activation), hits mostly activators; 510 compounds, 3% hits; shares compounds with Shiga inhibitor; Cycloheximide counterscreen, protein synthesis reporter, Shiga toxin assay; calls by dose curve; further: potency means the concentration at half of the fitted maximal effect; 0% is about no effect
* = called active by the depositor; ? = inconclusive; nt = no result given; + = active, no number; [ ] = dose if it differs, or a comment. Unless noted, the call rests on the fitted dose curve; in most records, active means well fitted curve in the direction sought with a large enough effect; inconclusive means small, poorly fitted or top-dose-only effect, or another doubt; inactive means no such curve, though single readings can be large; an effect the other way counts as inactive or inconclusive.

SMILES | CHX counter-1 | Giardia FBPA inh | Shiga inhibitor | LmPK inh | Tb PYK inh | Sm TGR block | CHX counter-2
COc1ccc(-c2ccc(SCC(=O)NCc3ccco3)nn2)cc1OC | 16 | -17% | 4 | 10% | 2% | ? | nt
Clc1cccc(Cl)c1Cn1cnc2c(NCc3ccco3)ncnc21 | -6 | 9% | -19 | 3% | -7% | 3% | nt
COc1ccc(S(=O)(=O)Nc2ccc(-c3ccc4nncn4n3)cc2)c(OC)c1 | nt | nt | nt | nt | -10% | -3% | nt
Cc1cc(C(=O)COC(=O)CNS(=O)(=O)c2ccc3ccccc3c2)c(C)n1-c1ccccc1 | 10 | 6% | + | 0% | -8% | 1% | 5%
C/C(COc1ccccc1)=N\NC(=O)c1nnn(-c2nonc2N)c1CSc1ccc(C)cc1 | nt | nt | nt | nt | -2% | nt | nt
CCOC(=O)C1CCCN(c2nc3ccccc3nc2C(C#N)C(=O)OCC)C1 (stereo not drawn) | -1 | -15% | 133* | -1% | -5% | -4% | -3%
O=C1CC(c2ccco2)CC2=C1C(c1ccncc1)n1nc(C(F)(F)F)nc1N2 (stereo not drawn) | -5 | nt | -2 | nt | nt | nt | nt
COc1cc(Cl)ccc1OCc1cc(C(=O)N(C)C2CC(C)(C)NC(C)(C)C2)no1 | -2 | nt | -3 | 0% | -11% | 0% | nt
O=C(/C=C/c1cn(CC(O)CN2CCCCC2)c2ccccc12)c1cccs1 (stereo not drawn) | 5 | 3% | 32* | 0% | -5% | -19% | 3%
CCn1cc(C(=O)N(C)c2cc(C)ccc2C)c2cc(OC)c(OC)cc2c1=O | nt | nt | nt | nt | -6% | -4% | nt
Cc1cc(C(=O)Nc2nnc(C(F)(F)F)s2)no1 | 11 | -21% | 21 | 3% | 1% | 15% | nt
Cc1cccc(C)c1OCc1cc(C(=O)NCC2COCCO2)no1 (stereo not drawn) | 14 | nt | -23 | -10% | 4% | -16% | nt
Cc1ccc2c(Sc3ccc(Cl)cc3)c(C(=O)N3CCC(C)CC3)[nH]c2c1 | nt | nt | nt | nt | 2% | -2% | nt
CSc1ccccc1NC(=O)CSCc1ccc(C)cc1 | 21 | 1% | 6 | 3% | -1% | 11% | nt
Cc1ccc(-n2cnc3cc(C(=O)NCc4ccc(F)cc4)ccc32)c(C)c1 | nt | nt | nt | nt | 0% | 4% | nt
COc1ccc(N/C=C(\C#N)c2nc3ccccc3n2C)c(OC)c1 | -2 | 3% | 81* | 0% | 5% | -3% | ?
Cc1ccsc1C(=O)N1CCc2ccccc2C1 | 15 | nt | 36* | 4% | 4% | 5% | ?
CCN1C(=O)/C(=C/c2ccc(OC)c(OC)c2)N=C1SCC(=O)NCc1ccco1 | 1 | -1% | 26* | 9% | -2% | -4% | 3%
CC1CCCC(=NNC(=O)C2COc3ccccc3O2)C1 (stereo not drawn) | nt | nt | nt | nt | 1% | nt | nt
O=C(Nc1ccc2oc(-c3ccccc3)nc2c1)c1ccc2c(c1)OCCO2 | 15 | -11% | 43* | -1% | 17% | -2% | ?
C=CCn1c(=S)[nH]c2cc(-c3ccccc3)sc2c1=O | 0 | -13% | 39* | 0% | -2% | 4% | ?
CCOC(=O)c1c(NC(=O)c2nc(SC(C)C)ncc2Cl)sc2c1CCCC2 | nt | nt | nt | nt | -1% | -1% | nt
COCCCNC(=O)NC(=O)c1ccccc1 | 5 | 1% | 18* | -1% | 5% | 2% | 2%
CCN(CC)C(=O)CCCc1c[nH]c2ccccc12 | 9 | -7% | 52* | 0% | 0% | nt | 5%
O=C(CN1C(=O)CN=C(c2ccccc2)c2ccccc21)NCc1ccco1 | 7 | 22% | 44* | 13% | -2% | 40µM* | -2%
SMILES | CHX counter-1 | Giardia FBPA inh | Shiga inhibitor | LmPK inh | Tb PYK inh | Sm TGR block | CHX counter-2
CN(C)c1ccc(/C=C/C#N)cc1 | 9 | -1% | 31* | 4% | -18% | -1% | 5%
CC(C)CO/N=C1/[C@H]2O[C@@H]2[C@@H](O)[C@H]2[C@H]1CCn1c(=O)n(-c3ccccc3)c(=O)n12 | nt | 6%[12.9 µM] | nt | nt | nt | nt | nt
Cn1nccc1C(=O)Nc1sc2c(c1C#N)CCCC2 | 16 | nt | 16* | 1% | -4% | -6% | ?
O=C(COc1ccc(Br)cc1CNCCc1ccccc1)NCc1ccccc1 | 12 | -4% | 40* | 0% | -6% | 3% | 2%
Cc1ccc(N(C)C(=O)CN(C)S(=O)(=O)c2ccc3c(c2)n(C)c(=O)c(=O)n3C)cc1 | 7 | -3% | 21 | 3% | 3% | -10% | nt
Cc1sc(NC(=O)CCCC(=O)O)c(C(N)=O)c1-c1ccccc1 | 9 | -23% | 74* | -9% | 4% | 4% | ?
COCCOC(=O)c1c(C)oc2ccc(OC(=O)c3ccco3)cc12 | 12 | 1% | + | 3% | -4% | 2% | 5%
O=c1[nH]c(/C=C/c2cccc3ccccc23)nc2ccccc12 | 27 | -3% | 46 | -1% | -10% | nt | nt
CCOC(=O)c1cn(Cc2ccc(C)cc2)nn1 | 11 | 7% | 45* | -4% | -3% | 0% | -3%
Cc1c(C(=O)Nc2ccc(-c3nnc4n3CCCCC4)cc2)oc2ccc(Br)cc12 | -4 | -4% | 14* | -1% | -6% | -7% | ?
COc1ccccc1-c1ccc2c(c1)C(C)(Cc1ccc(OC(F)(F)F)cc1)C(=O)N2 (stereo not drawn) | nt | nt | nt | nt | 2% | nt | nt
Cc1cccc(-n2nc([N+](=O)[O-])c(=NC3CCN(Cc4ccccc4)CC3)n2O)c1 | -1 | -8% | -9 | 1% | 6% | 1% | nt
Cc1cc(C)c2c(n1)SCC(=O)N2CC(=O)Nc1ccc(C)c(C)c1 | -1 | 4% | 16* | 0% | 4% | -26% | 0%
CCSC1=NC(C)(C)C=C(C)N1 | -2 | 2% | -4 | 3% | 4% | -4% | nt
Cc1cc(NC(=O)c2ccc(Br)o2)ccc1NC(=O)c1ccco1 | 9 | -1% | 61* | ? | -14% | -4% | 5%
COc1ccc(N2CC(c3nc(-c4ccccc4C)no3)CC2=O)cc1Cl (stereo not drawn) | nt | nt | nt | nt | 0% | 6% | nt
O=C(NCCc1csc(-c2cccnc2)n1)c1ccc(Cl)cc1 | -2 | 4% | 21* | 6% | 3% | 0% | ?

From PubChem
